# Tested on: VDR:RXRa (NR concentration 270 nM, RXRa partner concentration 90 nM)
# Assay: PBM binding z-score (relative to random genomic background probes); higher = stronger binding; sequences stand for … in GC…GCGATTGACAGCGTAGAATGAAGG
# Protocol: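 Protein-binding microarray (Agilent 4x180K custom design, double-stranded 60-nt probes: 5' GC cap, 34-nt variable region, 24-nt constant primer region; full probe sequence given). Purified or IVT nuclear receptor:RXRα heterodimers (3:1 NR:RXRα, mostly 270:90 nM) or homodimers were incubated for 1 h in PBS with 2% milk and no ligand, then detected with Alexa488 antibodies. Fluorescence from o1-orientation probes (~5 replicates averaged) was converted to z-scores against 500 random hg19 background probes. Variable regions are seed direct-repeat (DR0–DR5) sites, all their single-nucleotide variants and half-site ablations.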
row,Sequence,PBM binding z-score
1,CCTGCTAGGTCAATGGTCAGCTGAAGCAGCTCGC,0.785
2,GCTCGGAGGATAAGGTCAGAGCTTTGTCCGTAGA,1.15
3,TCGAGTAGGTTAGCCGGGGCATTCAGCCAACATA,2.46
4,CGTCCAAGGTCAATGGTCAGTGAAGAGATGACGG,3.55
5,CCTACCGGGCCAAGGTCATTGATCAGTCAAAGCA,3.22
6,CGAACTAGTTCAGAACAGGACAGTGAAGGATGAT,-0.0284
7,CCAGACAGGTGAAAGGGAACTCAGTCTGGTACGC,-0.152
8,CCTATTAGTTGACCATAAGGGCACCCGAAGCTCG,1.09
9,ACTAGCAGGCCAAGGGTCTCTCAAGATTAGTCCG,-0.657
10,TCATATAGGTAAAAGGTGAGAGTCGGTGTGGTAA,1.29
11,GTACCAAGGTGAATAGGACGTTGATGAGTAGGCG,-0.357
12,TGTCAAAGTTCAAAGGTAACATAAGTATCCACAC,5.14
13,GCTCGGAGGAAAAGGTCAGAGCTTTGTCCGTAGA,2.14
14,TCTATTAGTTGAAGGGCAACCGACGAGTCCGTTT,1.09
15,GATACAGGGTCCGCTAGAGGCCAGAGTATGGAAA,-0.544
16,TAGCCTAGGTCATTCAGGGGCCAATATAGAAAGC,3.77
17,CCTGCTGGGCCATTCAGAGGTCATTGATCATATG,4.03
18,CCGACTGAGGCAGAAAGGTTACCATACCATCCGG,0.732
19,CTAACGAGGGCATGAGTTGATAGCAAATGCCGAT,1.4
20,TCTTGTAGATCAAGCAGGTTAAGCAAGCCTGAGT,0.328

row,Sequence,PBM binding z-score
1,AGAACGAGGGCAATGAGTTGACAGCACGGGTGGC,5.03
2,TCTCGGAGGGCACGAAGGTCAGAGCTTTCCAGAG,5.15
3,GCTTGTAGATCAAGGTTAATAAAGACTAAGCTAA,-0.00898
4,CCTCGGTGGACAACAGGAGGTCAGAGCTGCCAGA,1.07
5,CCTACTGGGCCAAAAACGTCATTGATGCCGATAA,-0.0711
6,CAAACTAGGTCACGAAACGTCAAAGTCGAATGAC,2.2
7,ATCTCTAGGCAAAGTTCAGTGAAAGATCGATAGA,1.06
8,AGTCAAAGTTCATCCAGGTAACGTAAGATATGCT,5.39
9,ACAACGAGGGCACGCTGAGTTGATAGCAGAGTAG,2.01
10,GGAACGAGGGCAAGATGATAGCAGAGTTTGATGG,0.221
11,GCATATAGGTAATACAAGGTGAAAGGCCGATTGT,0.402
12,CCTACTGGGCCATCAGGTCATTGAAATCAACGTT,1.28
13,GCGACCGGGGCAAAGCAGGTTACCATAAGGTTGG,0.7
14,TCTTGTAGTTCAACAGGAGGTTAAGAAAGATCGA,2.57
15,CCAAACAGGTGAAAGGTAACTCAGTCTGGTACGC,0.991
16,CTCGAAATGTCGGTTGAGGTGAGTATACGGATAA,-0.148
17,ACTACTAGTTGACTTAGGGCAACCGATACGACGC,0.191
18,TCATATAGGTAAACAGGTGAATGTCCGTAAGTTA,0.948
19,TCTATTAGTTCATTAGGGCAACCGAAACAGCGGA,2.2
20,AGAATGAGGTTACCAAAGATTAGGGAAACGCTTG,1.05
